# About 410 targets per protein were measured; listed, in parts, are those with the strongest signals and a random draw of the rest.
# B1: Surfactant Protein D (Human); Neck + Carbohydrate Recognition Domain (NCRD) (Homo sapiens) (protein)
# chain: MLLFLLSALVLLTQPLGYLEAEMKTYSHRTMPSACTLVMCSSVESGLPGRDRDGREGPRGEKGDPGLPGAAGQAGMPGQAGPVGPKGDNGSVGEPGPKGDTGPSGPPGPPGVPGPAGREGALGKQGNIGPQGKPGPKGEAGPKGEVGAPGMQGSAGARGLAGPKGERGVPGERGVPGNTGAAGSAGAMGPQGSPGARGPPGLKGDKGIPGDKGAKGESGLPDVASLRQQVEALQGQVQHLQAAFSQYKKVELFPNGQSVGEKIFKTAQFVKPFTEAQLLCTQAGGQLASPRSAAENAALQQLVVAKNEAAFLSMTDSKTEGKFTYPTGESLVYSNWAPGEPNDNGGSEDCVEIFTNGKWNDRACGEKRLVVCEF
# Tests used:
# Experiment in all cases: glycan array binding signal (z-score within array); higher = stronger binding
# Conditions in all cases: glycan notation: IUPAC condensed, linker removed; mutation: D325N
# [1] = target: Fuc(a1-2)[Gal(a1-3)]Gal(b1-4)[Fuc(a1-3)]GlcNAc
# Outline: (§1)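 Negative Z-scores can be read as non-binding. The Z-score is calculated within each array and then averaged across arrays of one protein sequence at different concentrations or buffers and across linkers. Arrays, 3228 in all, were curated from the Consortium for Functional Glycomics database and kept only where the protein sequence was available.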
# [2] = target: Fuc(a1-3)[Gal3S(b1-4)]Glc6S
# Outline: as §1
# Gal(a1-2)Gal = target: Gal(a1-2)Gal
# Outline: as §1
# Gal(a1-3)Gal(b1-3)GlcNAc = target: Gal(a1-3)Gal(b1-3)GlcNAc
# Outline: as §1
# Gal(a1-3)Gal(b1-4)Glc = target: Gal(a1-3)Gal(b1-4)Glc
# Outline: as §1
# [3] = target: Gal(b1-3)[Neu5Ac(b2-6)]GalNAc
# Outline: as §1
# [4] = target: Gal(b1-4)GlcNAc(b1-3)Gal(b1-4)[Fuc(a1-3)]GlcNAc(b1-3)Gal(b1-4)[Fuc(a1-3)]GlcNAc
# Outline: as §1
# [5] = target: Gal(b1-4)GlcNAc(b1-6)Gal(b1-4)GlcNAc(b1-6)GalNAc
# Outline: as §1
# [6] = target: Gal(b1-4)GlcNAc(b1-6)GalNAc
# Outline: as §1
# [7] = target: Gal(b1-4)GlcNAc(b1-6)[Gal(b1-3)]GalNAc
# Outline: as §1
# GlcNAc(b1-3)Gal(b1-4)Glc = target: GlcNAc(b1-3)Gal(b1-4)Glc
# Outline: as §1
# [8] = target: GlcNAc(b1-6)Gal(b1-4)GlcNAc
# Outline: as §1
# [9] = target: Man(a1-2)Man(a1-2)Man(a1-3)Man
# Outline: as §1
# [10] = target: Man(a1-2)Man(a1-3)[Man(a1-2)Man(a1-6)]Man
# Outline: as §1
# [11] = target: Man(a1-2)Man(a1-3)[Man(a1-2)Man(a1-6)]Man(a1-6)[Man(a1-2)Man(a1-2)Man(a1-3)]Man
# Outline: as §1
# [12] = target: Man(a1-2)Man(a1-6)[Man(a1-3)]Man(a1-6)[Man(a1-2)Man(a1-2)Man(a1-3)]Man
# Outline: as §1
# [13] = target: Man(a1-3)[Man(a1-6)]Man(a1-6)[Man(a1-3)]Man
# Outline: as §1
# [14] = target: Man(a1-3)[Man(a1-6)]Man(a1-6)[Man(a1-3)]Man(b1-4)GlcNAc(b1-4)GlcNAc
# Outline: as §1
# [15] = target: Neu5Ac(a2-3)Gal(b1-3)GlcNAc
# Outline: as §1
# [16] = target: Neu5Ac(a2-3)Gal(b1-4)[Fuc(a1-3)]GlcNAc(b1-3)Gal(b1-4)GlcNAc
# Outline: as §1
# [17] = target: Neu5Ac(a2-3)GalNAc(b1-4)GlcNAc
# Outline: as §1
# Neu5Ac(a2-6)Gal = target: Neu5Ac(a2-6)Gal
# Outline: as §1
# Neu5Ac(a2-6)Gal(b1-4)Glc = target: Neu5Ac(a2-6)Gal(b1-4)Glc
# Outline: as §1
# Neu5Ac(a2-6)GalNAc = target: Neu5Ac(a2-6)GalNAc
# Outline: as §1
# [18] = target: Neu5Ac(a2-8)Neu5Ac(a2-8)Neu5Ac
# Outline: as §1
binder,measurement,setting,value
B1,glycan array binding signal (z-score),[1],-0.1
same,glycan array binding signal (z-score),[2],-0.117
same,glycan array binding signal (z-score),Gal(a1-2)Gal,-0.109
same,glycan array binding signal (z-score),Gal(a1-3)Gal(b1-3)GlcNAc,-0.169
same,glycan array binding signal (z-score),Gal(a1-3)Gal(b1-4)Glc,-0.123
same,glycan array binding signal (z-score),[3],-0.139
same,glycan array binding signal (z-score),[4],-0.105
same,glycan array binding signal (z-score),[5],-0.132
same,glycan array binding signal (z-score),[6],-0.138
same,glycan array binding signal (z-score),[7],-0.128
same,glycan array binding signal (z-score),GlcNAc(b1-3)Gal(b1-4)Glc,-0.118
same,glycan array binding signal (z-score),[8],-0.138
same,glycan array binding signal (z-score),[9],2.18
same,glycan array binding signal (z-score),[10],1.77
same,glycan array binding signal (z-score),[11],9.38
same,glycan array binding signal (z-score),[12],8.54
same,glycan array binding signal (z-score),[13],11.2
same,glycan array binding signal (z-score),[14],0.338
same,glycan array binding signal (z-score),[15],-0.127
same,glycan array binding signal (z-score),[16],-0.114
same,glycan array binding signal (z-score),[17],-0.148
same,glycan array binding signal (z-score),Neu5Ac(a2-6)Gal,-0.148
same,glycan array binding signal (z-score),Neu5Ac(a2-6)Gal(b1-4)Glc,-0.153
same,glycan array binding signal (z-score),Neu5Ac(a2-6)GalNAc,-0.129
same,glycan array binding signal (z-score),[18],-0.163

# Reference: the supplement of paper PMC8728848
